This passage reports Percent Effect results from ChEMBL document CHEMBL3988442, “University of Dundee, Small-Polar-MMV Screening Library” (2021).

Parameters in all cases: scale not given: direction of the effect not stated beside the values
The target of test [1] is Protein translocase subunit SecA (Escherichia coli (strain K12)) (UniProt P10408). Kind of test: Assay to Identify E. coli SecA ATPase Inhibitors. Format: functional. The note with it: 30 µM.
The target in test [2] is T1, Ubiquitin-activating enzyme e1, putative (Leishmania donovani (strain BPK282A1)) (UniProt E9BSI1).
T1 sequence (whole entry): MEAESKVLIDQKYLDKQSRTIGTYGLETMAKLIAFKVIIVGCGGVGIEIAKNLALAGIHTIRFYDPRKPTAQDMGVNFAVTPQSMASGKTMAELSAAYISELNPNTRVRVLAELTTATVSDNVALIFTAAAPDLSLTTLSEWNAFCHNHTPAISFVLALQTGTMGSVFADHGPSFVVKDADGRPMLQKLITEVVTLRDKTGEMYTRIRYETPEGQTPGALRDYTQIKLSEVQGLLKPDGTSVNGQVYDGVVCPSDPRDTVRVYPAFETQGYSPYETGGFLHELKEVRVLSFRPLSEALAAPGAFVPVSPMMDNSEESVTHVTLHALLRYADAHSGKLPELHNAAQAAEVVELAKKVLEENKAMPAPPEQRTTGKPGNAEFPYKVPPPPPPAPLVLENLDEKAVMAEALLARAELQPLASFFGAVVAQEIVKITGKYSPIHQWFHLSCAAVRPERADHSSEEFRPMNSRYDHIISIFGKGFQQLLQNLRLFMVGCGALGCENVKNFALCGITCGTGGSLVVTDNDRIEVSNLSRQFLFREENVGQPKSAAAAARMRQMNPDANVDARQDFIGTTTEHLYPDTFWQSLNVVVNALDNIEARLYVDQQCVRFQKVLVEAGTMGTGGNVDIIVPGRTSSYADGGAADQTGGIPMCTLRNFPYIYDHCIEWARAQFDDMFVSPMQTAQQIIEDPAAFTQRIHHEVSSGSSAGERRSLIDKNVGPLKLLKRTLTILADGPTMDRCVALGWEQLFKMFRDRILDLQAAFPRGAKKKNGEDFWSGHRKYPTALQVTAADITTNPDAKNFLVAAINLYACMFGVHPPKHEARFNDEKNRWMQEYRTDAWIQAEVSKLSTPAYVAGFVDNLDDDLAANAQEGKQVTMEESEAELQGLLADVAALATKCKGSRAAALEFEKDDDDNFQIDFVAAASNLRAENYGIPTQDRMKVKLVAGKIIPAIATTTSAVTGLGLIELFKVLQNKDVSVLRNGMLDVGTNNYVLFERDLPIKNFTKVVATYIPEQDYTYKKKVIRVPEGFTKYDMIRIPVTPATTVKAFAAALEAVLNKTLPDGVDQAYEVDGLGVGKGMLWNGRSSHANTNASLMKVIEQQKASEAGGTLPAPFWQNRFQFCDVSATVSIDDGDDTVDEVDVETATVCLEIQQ
The test can be described thus: Leishmania donovani Ubiquitin Activating Enzyme (LdE1). Format: functional. The note with it: 30 µM.

For test [3], the target named is Sialic acid-binding Ig-like lectin 9 (Homo sapiens) (UniProt Q9Y336). The test can be described thus: Hs-Siglec9 ALPHAscreen SOP 20170721. The conditions noted are these: 10 µM.
Sialic acid-binding Ig-like lectin 9 (Homo sapiens), sequence (Q9Y336 whole entry): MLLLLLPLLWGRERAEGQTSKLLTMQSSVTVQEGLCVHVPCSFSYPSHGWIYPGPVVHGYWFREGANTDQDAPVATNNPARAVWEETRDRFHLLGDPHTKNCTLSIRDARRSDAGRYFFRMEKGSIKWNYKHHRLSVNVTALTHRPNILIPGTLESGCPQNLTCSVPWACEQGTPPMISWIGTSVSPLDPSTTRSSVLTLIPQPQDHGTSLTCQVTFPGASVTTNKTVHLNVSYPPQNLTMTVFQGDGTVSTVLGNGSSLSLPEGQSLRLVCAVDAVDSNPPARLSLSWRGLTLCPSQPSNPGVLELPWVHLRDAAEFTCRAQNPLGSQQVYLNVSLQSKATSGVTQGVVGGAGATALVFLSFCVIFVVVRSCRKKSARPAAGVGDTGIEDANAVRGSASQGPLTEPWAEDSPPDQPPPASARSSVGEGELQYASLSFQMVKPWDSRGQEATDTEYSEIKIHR
Another test deals with Trypanosoma cruzi. Kind of test: Trypanosoma cruzi phosphomannomutase and mannose-1-phosphate guanylyltransferase assay. It counts as functional. The conditions noted are these: 10 µM.
The target in test [4] is T2, Arginase-2, mitochondrial (Homo sapiens) (UniProt P78540).
T2 sequence (whole entry): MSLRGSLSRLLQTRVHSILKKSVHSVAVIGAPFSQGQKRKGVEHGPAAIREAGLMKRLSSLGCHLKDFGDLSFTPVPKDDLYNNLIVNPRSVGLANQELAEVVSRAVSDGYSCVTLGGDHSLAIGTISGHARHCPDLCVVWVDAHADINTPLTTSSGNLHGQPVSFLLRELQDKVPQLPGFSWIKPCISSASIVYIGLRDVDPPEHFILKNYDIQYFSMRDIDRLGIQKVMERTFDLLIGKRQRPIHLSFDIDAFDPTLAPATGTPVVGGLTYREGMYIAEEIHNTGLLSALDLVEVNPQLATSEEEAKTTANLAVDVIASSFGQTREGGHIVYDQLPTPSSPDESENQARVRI
Kind of test: in vitro enzyme assay to detect the production of urea directly proportional to the activity of Arginase II. Further: in the data most compounds retested in dose-response had high values. The conditions noted are these: 33.3 µM. It counts as functional.

The target of test [5] is T3, Proteasome subunit beta (Trypanosoma cruzi) (UniProt O96673).
T3 sequence (whole entry): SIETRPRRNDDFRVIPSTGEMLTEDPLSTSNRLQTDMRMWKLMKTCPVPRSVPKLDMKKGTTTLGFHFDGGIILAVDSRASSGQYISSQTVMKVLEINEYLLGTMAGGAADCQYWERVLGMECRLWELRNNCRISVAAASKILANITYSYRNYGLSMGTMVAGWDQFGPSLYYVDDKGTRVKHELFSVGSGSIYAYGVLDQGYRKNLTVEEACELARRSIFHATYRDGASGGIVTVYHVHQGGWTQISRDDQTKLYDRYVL
Kind of test: Trypanosoma cruzi proteasome chymotrypsin-like activity (TcProtChymo) assay. Further: in the data most compounds retested in dose-response had high values. Format: functional. The note with it: 9.37 µM.

For a further test, the species on record is Homo sapiens. The test can be described thus: To identify inhibition of the IFN signalling (Jak-Stat) pathway via expression of an eGFP reporter gene under the control of an IFN-stimulated response element (ISRE) containing MxA promoter. It counts as functional. The note with it: 30 µM. In general terms: In a reporter assay the amount or activity of a reporter protein is the signal.

In test [6] the target is T4, Tyrosyl-tRNA synthetase, putative (Trypanosoma cruzi (strain CL Brener)) (UniProt Q4DSP6).
T4 sequence (whole entry): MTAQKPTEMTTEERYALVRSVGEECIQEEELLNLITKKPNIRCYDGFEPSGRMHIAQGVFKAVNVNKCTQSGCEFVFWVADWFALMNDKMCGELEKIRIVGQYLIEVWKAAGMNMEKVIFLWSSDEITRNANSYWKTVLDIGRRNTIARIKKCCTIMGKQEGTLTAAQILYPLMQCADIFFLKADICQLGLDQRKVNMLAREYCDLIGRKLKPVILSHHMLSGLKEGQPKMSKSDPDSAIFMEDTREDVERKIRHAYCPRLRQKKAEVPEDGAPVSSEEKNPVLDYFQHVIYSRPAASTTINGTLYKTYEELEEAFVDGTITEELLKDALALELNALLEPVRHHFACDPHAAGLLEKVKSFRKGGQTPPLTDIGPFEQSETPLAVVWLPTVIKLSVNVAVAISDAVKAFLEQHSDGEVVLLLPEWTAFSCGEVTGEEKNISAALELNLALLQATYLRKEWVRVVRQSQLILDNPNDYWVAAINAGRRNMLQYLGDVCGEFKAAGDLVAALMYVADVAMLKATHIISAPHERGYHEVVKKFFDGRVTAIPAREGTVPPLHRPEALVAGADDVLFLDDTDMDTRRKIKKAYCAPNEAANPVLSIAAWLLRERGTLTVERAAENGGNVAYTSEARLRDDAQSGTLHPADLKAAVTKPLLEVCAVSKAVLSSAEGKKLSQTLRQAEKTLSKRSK
The test can be described thus: Trypanosoma cruzi tyrosyl tRNA synthetase (TcYRS) _High Tyrosine SOP. Further: in the data most compounds retested in dose-response had high values. It counts as functional. The conditions noted are these: 30 µM.

Test [7] addresses T4, Tyrosyl-tRNA synthetase, putative (Trypanosoma cruzi (strain CL Brener)). Kind of test: Trypanosoma cruzi tyrosyl tRNA synthetase (TcYRS) SOP. It counts as functional. The note with it: 30 µM.
Test [8] addresses Chromo domain-containing protein 1 (Saccharomyces cerevisiae (strain ATCC 204508 / S288c) (Baker's yeast)) (UniProt P32657). Kind of test: ScCHD-1 Enzyme Inhibition Assay. Further: in the data most compounds retested in dose-response had high values. It counts as functional. The note with it: 30 µM.

For some assays here: Entries with a potency or affinity are not part of this list.

Chromo domain-containing protein 1 (Saccharomyces cerevisiae (strain ATCC 204508 / S288c) (Baker's yeast)), sequence (P32657 whole entry, the tested form may be a part): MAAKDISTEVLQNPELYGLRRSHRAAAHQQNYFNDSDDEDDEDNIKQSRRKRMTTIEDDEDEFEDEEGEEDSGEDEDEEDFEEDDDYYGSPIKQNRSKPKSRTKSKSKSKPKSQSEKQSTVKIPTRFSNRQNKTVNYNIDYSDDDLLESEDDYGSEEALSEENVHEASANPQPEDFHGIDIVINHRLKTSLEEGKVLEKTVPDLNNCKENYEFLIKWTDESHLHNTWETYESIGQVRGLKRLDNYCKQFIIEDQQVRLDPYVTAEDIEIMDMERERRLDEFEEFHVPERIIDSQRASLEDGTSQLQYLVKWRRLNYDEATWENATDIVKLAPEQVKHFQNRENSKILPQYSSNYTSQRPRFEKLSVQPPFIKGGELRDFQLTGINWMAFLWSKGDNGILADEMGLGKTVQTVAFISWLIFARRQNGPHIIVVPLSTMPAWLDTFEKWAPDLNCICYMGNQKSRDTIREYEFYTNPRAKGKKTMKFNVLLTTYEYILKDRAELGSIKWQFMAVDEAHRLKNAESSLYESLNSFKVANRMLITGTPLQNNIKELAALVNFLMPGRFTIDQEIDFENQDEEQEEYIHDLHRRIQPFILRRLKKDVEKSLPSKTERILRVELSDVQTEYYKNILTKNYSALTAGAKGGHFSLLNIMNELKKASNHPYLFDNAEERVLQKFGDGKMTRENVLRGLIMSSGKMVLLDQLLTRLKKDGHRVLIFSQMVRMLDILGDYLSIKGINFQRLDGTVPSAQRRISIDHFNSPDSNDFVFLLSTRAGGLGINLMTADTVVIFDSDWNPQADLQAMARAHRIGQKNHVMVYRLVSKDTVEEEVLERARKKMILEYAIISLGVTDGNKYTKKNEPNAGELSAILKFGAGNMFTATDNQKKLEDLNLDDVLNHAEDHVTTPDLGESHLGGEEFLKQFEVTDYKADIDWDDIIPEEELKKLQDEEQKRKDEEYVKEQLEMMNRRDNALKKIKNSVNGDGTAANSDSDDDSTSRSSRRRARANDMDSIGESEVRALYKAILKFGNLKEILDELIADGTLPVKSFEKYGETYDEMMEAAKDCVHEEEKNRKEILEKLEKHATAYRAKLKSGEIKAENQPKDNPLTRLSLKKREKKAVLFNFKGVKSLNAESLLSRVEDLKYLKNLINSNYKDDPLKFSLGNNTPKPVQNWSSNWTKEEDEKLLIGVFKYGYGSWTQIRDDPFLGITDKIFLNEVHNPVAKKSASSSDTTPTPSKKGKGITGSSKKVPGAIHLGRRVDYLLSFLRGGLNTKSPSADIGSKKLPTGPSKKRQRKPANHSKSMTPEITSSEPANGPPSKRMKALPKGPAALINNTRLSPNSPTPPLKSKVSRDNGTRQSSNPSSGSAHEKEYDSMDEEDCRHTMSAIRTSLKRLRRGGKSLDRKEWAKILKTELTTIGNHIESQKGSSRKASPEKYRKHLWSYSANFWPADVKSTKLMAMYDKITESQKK
Protein translocase subunit SecA (Escherichia coli (strain K12)), sequence (P10408 whole entry): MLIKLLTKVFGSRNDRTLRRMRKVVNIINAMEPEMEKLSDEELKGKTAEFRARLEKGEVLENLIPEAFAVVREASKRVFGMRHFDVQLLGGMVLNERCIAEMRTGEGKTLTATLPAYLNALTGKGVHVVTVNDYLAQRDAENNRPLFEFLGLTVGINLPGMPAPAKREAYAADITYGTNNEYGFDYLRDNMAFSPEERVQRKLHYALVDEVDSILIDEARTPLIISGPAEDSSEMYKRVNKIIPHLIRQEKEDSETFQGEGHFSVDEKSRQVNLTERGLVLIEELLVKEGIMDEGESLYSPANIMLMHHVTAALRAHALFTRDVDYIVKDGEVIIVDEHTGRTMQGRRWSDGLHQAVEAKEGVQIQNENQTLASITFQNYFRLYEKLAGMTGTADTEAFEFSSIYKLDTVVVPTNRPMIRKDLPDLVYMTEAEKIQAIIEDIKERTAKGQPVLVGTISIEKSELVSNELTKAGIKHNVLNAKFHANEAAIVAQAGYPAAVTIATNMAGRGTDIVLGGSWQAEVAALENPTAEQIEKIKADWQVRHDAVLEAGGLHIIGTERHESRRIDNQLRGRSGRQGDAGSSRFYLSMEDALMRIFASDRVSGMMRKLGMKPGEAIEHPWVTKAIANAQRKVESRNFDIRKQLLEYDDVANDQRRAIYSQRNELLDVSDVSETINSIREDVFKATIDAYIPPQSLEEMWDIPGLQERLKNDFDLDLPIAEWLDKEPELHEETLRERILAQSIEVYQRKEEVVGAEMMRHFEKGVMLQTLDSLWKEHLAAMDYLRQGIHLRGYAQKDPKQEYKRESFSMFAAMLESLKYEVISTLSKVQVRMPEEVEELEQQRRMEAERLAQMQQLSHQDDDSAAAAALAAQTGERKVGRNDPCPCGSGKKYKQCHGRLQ

In the case of `CCOCC1CC2(CCN(C(=O)c3ccccc3F)CC2)CO1` (stereo not given), the Percent Effect is -6.56% in test [1]; 6.49% in test [2]; -7.4% in test [3]; -3.41% in the test on Trypanosoma cruzi; -7.29% in test [4]; -0.794% in test [5]. In addition, the Percent Effect in the test filed under Homo sapiens was -3.95%; in test [6] it was 2.63%; in test [7], 7.69%; in [8] it was -0.095%.
For the compound `O=C(Nc1ccccc1)C1=CC2(CCNCC2)c2ccccc21`, the Percent Effect in test [1] is -2.8%; in test [2], 9.09%; in test [3], 1.86%; with Trypanosoma cruzi, -0.938%; in test [4], 3.2%; in [5], 13.5%. Further, the Percent Effect in the test listed under Homo sapiens was -1.59%; in test [6], -2.9%; in test [7], -2.5%; in test [8] it was -4.38%.
Consider `Cc1cccc(C(=O)N2CCCCC2c2ccc(CN(C)C)cc2)n1` (stereo not given), for which the Percent Effect in [1] was -1.58%; in [2] it was 18.9%; in test [3] it was 3.59%; in the test with Trypanosoma cruzi it was 5.92%; in [4], 27.6%; in [5] it was 21.2%. Further, the Percent Effect in the test listed under Homo sapiens was 5.13%; in test [6], 9.04%; in test [7], 14.6%; in test [8], -6.07%.
Regarding `O=C(Cc1c[nH]c2ccccc12)N1CCC(Nc2cccnn2)CC1`, the Percent Effect in [1] is -6.75%; in test [2], 15.6%; in test [3] it was 5.29%; with Trypanosoma cruzi it was -4.1%; in [4] it was 3.07%; in test [5] it was 5.96%. Also, the Percent Effect is 5.15% in the test filed under Homo sapiens, 7.84% in test [6], 16.5% in [7] and -5.46% in [8].
On to `CC(=O)N1CCC2(CCCN(Cc3ccc(Cl)c(C(F)(F)F)c3)C2)C1` (stereo not given), for which the Percent Effect in test [1] was -6.95%; in test [2], 3.9%; in test [3], -5.84%; in the test on Trypanosoma cruzi, 1.07%; in [4], -1.22%; in test [5], 1.15%. In addition, the Percent Effect in the test listed under Homo sapiens is -5.5%; in test [6] it was -8.95%; in test [7], 10.3%; in test [8], 0.22%.
With `COCCN1CC(C(=O)NCc2ccnc(-n3cccn3)c2)CC1=O` (stereo not given), the Percent Effect in test [1] is -3.79%; in test [2], -5.13%; in test [3], -5.84%; in the test with Trypanosoma cruzi it was -1.22%; in test [4], 3.28%; in test [5], -1.79%. For the same compound, the Percent Effect is 23.2% in the test listed under Homo sapiens, -2.39% in test [6], -3.61% in test [7] and 6.47% in test [8].
In the case of `CC(=O)N1CCCN(CC(C)(O)c2cccc(C(F)(F)F)c2)CC1` (stereo not given), the Percent Effect in test [1] is -3.98%; in test [2] it was 10.4%; in [3], 8.53%; with Trypanosoma cruzi it was 2.42%; in test [4], -7.99%; in test [5] it was 3.51%. The Percent Effect in the test listed under Homo sapiens was -6.46%; in [6], 6.86%; in test [7], 16.5%; in [8], -9.58%.
With `CC(=O)N1N=C(c2ccccc2)OC1C(=O)NCCC1=CCCCC1` (stereo not given), the Percent Effect in test [1] is 1.88%; in test [2] it was 12%; in test [3], -5.04%; with Trypanosoma cruzi, -0.986%; in test [4], 2.21%; in test [5], 7.55%. Besides, the Percent Effect in the test listed under Homo sapiens was 26.2%; in test [6], -1.06%; in test [7], 5%; in test [8], -32.1%.
For `Cc1cccc(CN2CCc3nnc(CN4CCCC4=O)n3CC2)n1`, the Percent Effect was -3.64% in test [1]; 14.3% in test [2]; 1.97% in test [3]; -2.06% with Trypanosoma cruzi; -2.28% in test [4]; 8.67% in test [5]. Also, the Percent Effect in the test listed under Homo sapiens is 9.65%; in test [6] it was 4.83%; in test [7], 10%; in test [8], -8.05%.
With `C[C@@H]1C(=O)NC[C@H]2CN(CCc3ccccc3)C[C@H]21`, the Percent Effect in test [1] is -0.103%; in test [2], 16.9%; in test [3] it was 0.474%; with Trypanosoma cruzi, 1.5%; in [4], 2.74%; in [5], 11.4%. For the same compound, the Percent Effect was 2.51% in the test filed under Homo sapiens, 11.6% in test [6], 20% in [7] and -8.42% in test [8].
With `O=C(CCc1cc2n(n1)CCN(Cc1ncc[nH]1)C2)N1CCCC1`, the Percent Effect in test [1] is -3.73%; in test [2], 18.9%; in [3] it was 0.852%; with Trypanosoma cruzi, 1.07%; in test [4] it was 13.6%; in [5] it was 14.4%. The Percent Effect in the test filed under Homo sapiens is 15.1%; in test [6] it was 4.79%; in [7], 19.5%; in [8] it was -1.96%.
Consider `CN(C(=O)Cc1c[nH]c2ccccc12)C1CCN(c2ccccn2)CC1`, for which the Percent Effect in test [1] is -4.77%; in test [2], 2.67%; in test [3] it was -1.22%; with Trypanosoma cruzi, -3.81%; in test [4] it was 1.77%; in [5] it was 4.16%. The Percent Effect is 31.5% in the test filed under Homo sapiens, 3.68% in test [6], 0% in [7] and -14.4% in [8].
With `Cc1cnc(C(=O)N2C[C@@H]3CN(CC4CCCC4)CCO[C@@H]3C2)cn1`, the Percent Effect in test [1] is -3.12%; in [2], 11.7%; in [3] it was 4.74%; in the test on Trypanosoma cruzi, 0.682%; in test [4], -3.24%; in [5], 9.97%. In addition, the Percent Effect was 11% in the test filed under Homo sapiens, 5.79% in [6], 10.3% in test [7] and -2.15% in test [8].
Take `O=C(c1cnccn1)N1CCCC2(COCCN(CC3CC3)C2)C1` (stereo not given): the Percent Effect in [1] was -3.64%; in [2] it was -1.3%; in test [3] it was -5.88%; with Trypanosoma cruzi it was -2.43%; in test [4], -0.81%; in test [5], 7.15%. Also, the Percent Effect in the test filed under Homo sapiens was -2.31%; in test [6] it was -0.526%; in [7] it was 5.13%; in test [8], -0.986%.
